Reference: PubChem BioAssay (NCATS)
Results filed as inconclusive are left out. A number with no mark means an inactive call. Calls follow the shape of the dose curve; as a rule, active = well fitted curve in the direction sought with a large enough effect in the signal ratio (not every such curve was filed as active); inconclusive = small, poorly fitted or top-dose-only effect, or effect the other way, or a change in a side signal; inactive = no such curve, though single readings can be large or run the other way; the % refers to the signal ratio.

biological target: Tyrosine-protein phosphatase non-receptor type substrate 1 (Homo sapiens) + Leukocyte surface antigen CD47 (Homo sapiens) (UniProt P78324+Q08722); test: CD47-SIRPalpha protein protein interaction - HTRF assay qHTS validation (AID 1347058); details: TR-FRET HTRF CD47-His / biotin-SIRPalpha binding, ratio 665/615; series mostly up to 38.3 µM; activity change, negative = inhibition: at the top concentration; also: 0% is about no effect
Summary of the method: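 Soluble extracellular domains (6His-CD47, Avi-tag-biotinylated SIRPalpha) in PBS pH 7.4 with 0.05% IGEPAL CA-630. Compounds were preincubated 30 min at RT with CD47 and anti-His-Eu, then SIRPalpha and SAV-XL665 were added. TR-FRET 665/615 ratio.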

Sequence of Tyrosine-protein phosphatase non-receptor type substrate 1 (Homo sapiens) + Leukocyte surface antigen CD47 (Homo sapiens) (P78324 whole entry, looked up, the tested form may be a part): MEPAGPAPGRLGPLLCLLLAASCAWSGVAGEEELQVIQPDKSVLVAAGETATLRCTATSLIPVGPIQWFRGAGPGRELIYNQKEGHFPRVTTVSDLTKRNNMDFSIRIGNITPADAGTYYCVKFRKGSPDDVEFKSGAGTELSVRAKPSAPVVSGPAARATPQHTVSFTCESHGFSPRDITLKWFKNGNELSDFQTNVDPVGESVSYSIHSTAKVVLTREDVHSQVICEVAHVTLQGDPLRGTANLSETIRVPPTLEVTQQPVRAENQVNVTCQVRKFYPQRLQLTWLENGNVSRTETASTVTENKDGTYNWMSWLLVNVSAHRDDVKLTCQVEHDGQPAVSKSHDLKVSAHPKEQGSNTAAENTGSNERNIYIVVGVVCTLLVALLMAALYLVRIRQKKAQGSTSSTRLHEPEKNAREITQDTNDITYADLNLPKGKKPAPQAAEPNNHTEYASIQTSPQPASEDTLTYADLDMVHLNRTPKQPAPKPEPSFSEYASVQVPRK
Sequence of Tyrosine-protein phosphatase non-receptor type substrate 1 (Homo sapiens) + Leukocyte surface antigen CD47 (Homo sapiens) (Q08722 whole entry, looked up, the tested form may be a part): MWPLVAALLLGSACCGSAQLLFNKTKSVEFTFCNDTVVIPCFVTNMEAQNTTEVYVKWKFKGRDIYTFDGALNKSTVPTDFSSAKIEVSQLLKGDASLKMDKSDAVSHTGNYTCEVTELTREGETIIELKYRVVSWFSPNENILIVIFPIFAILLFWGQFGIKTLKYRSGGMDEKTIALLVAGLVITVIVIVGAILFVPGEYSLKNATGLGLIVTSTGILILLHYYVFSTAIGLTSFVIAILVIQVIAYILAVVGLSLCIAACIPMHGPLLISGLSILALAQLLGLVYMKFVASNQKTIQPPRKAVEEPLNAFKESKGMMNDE

Question: `O=c1[nH]c(=S)[nH]c(-c2ccccc2)c1Cc1c(O)ccc2ccccc12` was tested. Which “activity change, negative = inhibition” value did it give?
Answer: The value was 0.228%.

Question: `C=C1C[C@@]23CC[C@H]4[C@@](C)(CCC[C@@]4(C)C(=O)O)[C@@H]2CC[C@]1(O)C3` was tested. Which “activity change, negative = inhibition” value did it give?
Answer: Its value is 2.66%.

Question: `CCCn1c(=O)c2[nH]c(C3CCCC3)nc2n(CCC)c1=O` was tested. Which “activity change, negative = inhibition” value did it give?
Answer: The value was -2%.

Question: `NC(=O)CNCCC(c1ccccc1)c1ccccc1` was tested. Which “activity change, negative = inhibition” value did it give?
Answer: The value was -4.26%.

Question: For `O=C(N[C@@H](Cc1ccccc1)C(=O)CCl)OCc1ccccc1`, which “activity change, negative = inhibition” value is on record?
Answer: Its value is 1.34%.

Question: `O=C(O)C1=CCCN(CCON=C(c2ccccc2)c2ccccc2)C1` was tested. Which “activity change, negative = inhibition” value did it give?
Answer: The value was -0.778%.

Question: With `O=C(O)Cc1c[nH]c2ccc(O)cc12` as the molecule, how does the “activity change, negative = inhibition” value read?
Answer: The value was 17.6%.

Question: Which “activity change, negative = inhibition” value does the source give for `Clc1nccc2c1ccc1ccccc12` here?
Answer: The value was 1.5%.

Question: Which “activity change, negative = inhibition” value does the source give for `O=C(O)/C=C/c1ccc(O)c(O)c1` here?
Answer: The value was 0.316%.

Question: How did the “activity change, negative = inhibition” value turn out when `NCCCCN=C(N)N` was run?
Answer: The value was -4.3%.

Question: `Cc1cccc(C)c1OCC(N)C(C)C` (stereo not drawn) was tested. Which “activity change, negative = inhibition” value did it give?
Answer: The value was -4.9%.

Question: `C#CC(N)CCC(=O)O` (stereo not drawn) was tested. Which “activity change, negative = inhibition” value did it give?
Answer: The value was -3.57%.

Question: `CN[C@H](CC(=O)O)C(=O)O` was tested. Which “activity change, negative = inhibition” value did it give?
Answer: The value was -5.96%.

Question: For `CCCCCCCCCC[Si](C)(C)CCC(=O)NC(Cc1ccc(C)cc1)c1ccccc1` (stereo not drawn), which “activity change, negative = inhibition” value is on record?
Answer: Its value is 1.04%.

Question: How did the “activity change, negative = inhibition” value turn out when `c1ccc2c(c1)CCC[C@H]2Nc1nc2ccccc2[nH]1` was run?
Answer: The value was -0.635%.

Question: How did the “activity change, negative = inhibition” value turn out when `c1ccc(CN2CCC3(CCCc4ccccc43)CC2)cc1` was run?
Answer: The value was -0.004%.

Question: How did the “activity change, negative = inhibition” value turn out when `CC(C)NC[C@H](O)COc1cccc2ccccc12` was run?
Answer: The value was 0.665%.

Question: With `OC1(c2ccc(Cl)cc2)CCN(Cc2c[nH]c3ccccc23)CC1` as the molecule, how does the “activity change, negative = inhibition” value read?
Answer: Its value is 0.994%.

Question: For `NC(Cc1cccc(-c2ccccc2CP(=O)(O)O)c1)C(=O)O` (stereo not drawn), which “activity change, negative = inhibition” value is on record?
Answer: The value was -0.991%.

Question: For `COc1ccc2c(c1)c(CC(=O)O)c(C)n2Cc1ccc(Cl)cc1`, which “activity change, negative = inhibition” value is on record?
Answer: The value was 0.98%.

Question: `C[C@@]1(C2CCCC2)Cc2cc(OCC(=O)O)c(Cl)c(Cl)c2C1=O` was tested. Which “activity change, negative = inhibition” value did it give?
Answer: Its value is -0.684%.

Question: `CN1CCCC1CCOC(C)(c1ccccc1)c1ccc(Cl)cc1` (stereo not drawn) was tested. Which “activity change, negative = inhibition” value did it give?
Answer: Its value is 7.63%.

Question: For `CC(C)Cn1c(=O)n(C)c(=O)c2[nH]cnc21`, which “activity change, negative = inhibition” value is on record?
Answer: The value was 2.21%.
